The results in this text go back to PubChem BioAssay (Tox21).

Molecules are shown by their SMILES. Records with an inconclusive call do not appear. Values without a mark were called inactive. Activity calls are given as the source filed them. Unless noted, calls follow the shape of the dose curve; as a rule, active = well fitted curve in the direction sought with a large enough effect in the repeat runs; inconclusive = weak or mixed curves; inactive = no such curve, though single readings can be large; an effect the other way counts as inactive or inconclusive.

A short description of test [1]: qHTS RealTime-Glo MT Cell Viability Assay in HEK293 cells - 24 hour (AID 1224886). Also: top concentration of the series differs between compounds; nearly all actives have a fitted effect of over 50% in size. The method in brief:
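Assay medium contained NanoLuc luciferase plus cell-permeant prosubstrate, added with HEK293 cells at 600 cells/well. After 5 h at 37 C/5% CO2 compounds were added; plates stayed at 37 C for 40 h with serial luminescence reads.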
On the technique in general: Quantitative high-throughput screening tests each substance at several concentrations.

The nature of test [2]: qHTS RealTime-Glo MT Cell Viability Assay in HEK293 cells - 8 hour (AID 1224887). Also: top concentration of the series differs between compounds; nearly all actives have a fitted effect of over 50% in size. Summed up:
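Nonlytic bioluminescent viability monitoring. HEK293 at 600 cells/well with reagent; 5 h settle; compound transfer by pintool; plates held at 37 C and read at set time points.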

Test [3] can be described thus: A CellTox Green Cytotoxicity Assay to monitor cytotoxicity in HEK293 cells - 16 hour (AID 1224888). Also: nearly all actives have a fitted effect of over 35% in size. Summed up:
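Cytotoxicity was tracked continuously in HEK293 cells by a DNA-binding dye excluded from viable cells. Compounds were transferred in DMSO 5 h after seeding; fluorescence was recorded at intervals up to 40 h.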

Test [4] is described as follows: qHTS RealTime-Glo MT Cell Viability Assay in HepG2 cells - 0 hour (AID 1224889). Also: nearly all actives have a fitted effect of over 50% in size. Summed up:
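qHTS, HepG2, 600 cells/well, RealTime-Glo (NanoLuc + prosubstrate) added with cells; 5 h preincubation; DMSO compound addition; 37 C; luminescence at 0/8/16/24/32/40 h.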

The nature of test [5]: A CellTox Green Cytotoxicity Assay to monitor cytotoxicity in HepG2 cells - 8 hour (AID 1224890). Also: nearly all actives have a fitted effect of over 45% in size. The method in brief:
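Real-time, homogeneous cytotoxicity readout: dead-cell DNA staining by CellTox Green in HepG2 monolayers, fluorescence measured at timed intervals up to 40 h of continuous compound exposure.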

Test [6] in a line: qHTS assay to identify small molecule antagonists of the estrogen receptor alpha (ER-alpha) signaling pathway using the BG1 cell line in the presence of 0.1 nM 17-beta-estradiol - cell viability counter screen (AID 1259241). Also: nearly all actives have a fitted effect of over 40% in size. Also: potency is read from the fitted curve at half-maximal effect. The method in brief:
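In this screen, hormone-deprived VM7Luc4E2 cells were seeded at 4,000 per well, dosed with compound and 0.1 nM estradiol final, and incubated 22 hr at 37C and 5% CO2; fluorogenic live-cell protease signal reported viability.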

The nature of test [7]: qHTS assay to identify small molecule antagonists of the androgen receptor (AR) signaling pathway using the MDA cell line in the presence of 0.5 nM R1881 - cell viability counter screen (AID 1259242). Also: nearly all actives have a fitted effect of over 45% in size. Summed up:
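Cytotoxicity toward MDA-kb2 cells is measured by CellTiter-Fluor live-cell protease fluorescence after 16 hr compound exposure at 37C in the presence of 0.5 nM R1881 stimulator.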

The target of test [8] is Estrogen receptor (Homo sapiens) (UniProt P03372). Nature of the test: qHTS assay to identify small molecule antagonists of the estrogen receptor alpha (ER-alpha) signaling pathway using the BG1 cell line in the presence of 0.1 nM 17-beta-estradiol (AID 1259244). Also: nearly all actives have a fitted effect of over 50% in size. Summed up:
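After 5 days in hormone-depleted medium (charcoal-stripped serum, no phenol red), VM7Luc4E2 cells were seeded, incubated 24 h, then co-treated with compound and 0.1 nM (final) estradiol for 22 h before luminescence detection.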

Test [9] is described as follows: qHTS assay to identify small molecule phospholipidosis (PLD) inducers (AID 1259344; active = well fitted curve in the direction sought with a large enough effect; an effect the other way counts as inactive or inconclusive). The method in brief:
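Quantitative HTS in HepG2: compound plus LipidTOX Red dye for 24 h, paraformaldehyde fixation with Hoechst 33342, widefield high-content imaging; amiodarone as positive and DMSO as negative control.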

Test [10] concerns the target Androgen receptor (Homo sapiens) (UniProt P10275). Nature of the test: qHTS assay to identify small molecule antagonists of the androgen receptor (AR) signaling pathway using the MDA cell line in the presence of 0.5 nM R1881 (AID 1259243). Also: nearly all actives have a fitted effect of over 50% in size. The method in brief: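 Steps: seed MDA-kb2 cells, incubate 5 hr at 37C; pin-transfer compounds in DMSO; add R1881 to 0.5 nM final; incubate 16 hr; add ONE-Glo, wait 30 min at room temperature; read luminescence.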
% is scaled to controls: 0 for no effect and ±100 for the full control effect.

Sequence of Androgen receptor (Homo sapiens) (P10275 whole entry, looked up): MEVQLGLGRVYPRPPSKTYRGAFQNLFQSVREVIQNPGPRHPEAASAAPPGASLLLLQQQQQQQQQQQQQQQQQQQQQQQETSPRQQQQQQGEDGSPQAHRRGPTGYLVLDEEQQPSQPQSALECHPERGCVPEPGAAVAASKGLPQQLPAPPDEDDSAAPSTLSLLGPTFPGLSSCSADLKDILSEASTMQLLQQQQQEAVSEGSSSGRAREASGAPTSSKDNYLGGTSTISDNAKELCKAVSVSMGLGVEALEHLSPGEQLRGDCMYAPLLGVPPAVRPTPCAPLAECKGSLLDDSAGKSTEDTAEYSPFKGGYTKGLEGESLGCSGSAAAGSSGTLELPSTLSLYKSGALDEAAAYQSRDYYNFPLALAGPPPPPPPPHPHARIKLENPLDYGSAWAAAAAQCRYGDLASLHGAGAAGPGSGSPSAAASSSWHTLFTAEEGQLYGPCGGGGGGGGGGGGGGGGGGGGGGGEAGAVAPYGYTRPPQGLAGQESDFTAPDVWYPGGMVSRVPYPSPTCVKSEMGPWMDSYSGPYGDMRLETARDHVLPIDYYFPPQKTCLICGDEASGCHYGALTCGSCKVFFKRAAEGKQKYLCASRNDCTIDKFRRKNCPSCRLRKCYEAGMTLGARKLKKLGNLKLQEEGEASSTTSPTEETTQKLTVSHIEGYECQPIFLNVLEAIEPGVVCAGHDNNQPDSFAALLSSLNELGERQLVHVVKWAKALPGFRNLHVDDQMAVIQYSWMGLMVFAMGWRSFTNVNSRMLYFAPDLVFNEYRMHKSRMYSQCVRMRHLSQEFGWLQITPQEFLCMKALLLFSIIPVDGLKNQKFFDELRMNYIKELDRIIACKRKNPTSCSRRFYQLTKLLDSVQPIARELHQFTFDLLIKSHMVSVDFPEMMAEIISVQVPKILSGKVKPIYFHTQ
Sequence of Estrogen receptor (Homo sapiens) (P03372 whole entry, looked up): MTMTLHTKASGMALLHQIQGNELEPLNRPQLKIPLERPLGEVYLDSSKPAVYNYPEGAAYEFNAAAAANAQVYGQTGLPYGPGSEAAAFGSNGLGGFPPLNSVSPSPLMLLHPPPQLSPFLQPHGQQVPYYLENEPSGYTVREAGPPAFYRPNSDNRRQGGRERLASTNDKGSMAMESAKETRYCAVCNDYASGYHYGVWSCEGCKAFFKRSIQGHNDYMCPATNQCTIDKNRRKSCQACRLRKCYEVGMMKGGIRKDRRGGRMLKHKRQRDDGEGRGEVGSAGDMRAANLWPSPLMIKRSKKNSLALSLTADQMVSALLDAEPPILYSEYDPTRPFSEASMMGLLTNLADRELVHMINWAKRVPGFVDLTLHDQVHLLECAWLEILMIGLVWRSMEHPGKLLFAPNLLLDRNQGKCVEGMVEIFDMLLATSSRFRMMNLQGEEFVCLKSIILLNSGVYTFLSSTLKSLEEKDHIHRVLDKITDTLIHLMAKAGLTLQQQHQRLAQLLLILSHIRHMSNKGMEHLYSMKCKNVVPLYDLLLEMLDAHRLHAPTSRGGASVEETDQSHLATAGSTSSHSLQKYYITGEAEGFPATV

For the molecule `COc1ccc(NC(C)=O)cc1N`, the Potency result in test [1], in [2], in test [4], in test [5], in [6] and in test [8] was “inactive” in each case. The outcome in [3] and in [7] was inactive.
`CCCCC(CC)COC(=O)C(C#N)=C(c1ccccc1)c1ccccc1` (stereo not given): the Potency result in [1], in test [2], in test [4] and in [5] was “inactive” throughout. In addition, the call in test [3], in test [7] and in [9] was inactive.
With `CC1=C(C)S(=O)(=O)CCS1(=O)=O`, the Potency entry in [1], in test [2], in test [4], in test [5], in test [6] and in [8] was “inactive” each time. The outcome in test [3] and in test [7] was inactive.
On to `CCCC(C)=O`, for which the Potency result in test [1], in [2], in [4] and in test [5] was “inactive” in each case. Also, the result in [3] and in test [7] was inactive.
Regarding `CC(=O)CC(=O)Nc1ccccc1C`, the Potency result in test [1], in test [2], in [4], in [5], in test [6] and in test [8] was “inactive” each time. The call in [3] and in test [7] was inactive.
Turning to `CC(c1cc2ccccc2s1)N(O)C(N)=O` (stereo not given), the Potency result in [1], in test [2], in test [4], in [5], in test [6] and in test [10] was “inactive” throughout. In test [8], the Potency result was “inactive”. Further, the result in [3], in [7] and in [9] was inactive.
Consider `C[Si](O[Si](C)(C)C)O[Si](C)(C)C`, for which the Potency result in test [1], in [2], in [4], in test [5], in test [6] and in [10] was “inactive” throughout. Also, the result in [3] and in test [7] was inactive.
As to `CN(C)CCC(c1ccccc1)c1ccccn1` (stereo not given), the Potency result in [1], in test [2], in [4], in test [5] and in [6] was “inactive” in each case. In addition, the call in [3], in test [7] and in [9] was inactive.
In the case of `CCC(O)OC(O)CC` (stereo not given), the Potency result in test [1], in test [2], in test [4], in test [6] and in [8] was “inactive” each time. Also, the call in test [3] and in test [7] was inactive.
For the molecule `Cc1cnc(C(=O)NCCc2ccc(S(=O)(=O)NC(=O)NC3CCCCC3)cc2)cn1`, the Potency result in [1], in test [2], in test [4], in test [5] and in test [8] was “inactive” each time. The result in test [3], in test [7] and in test [9] was inactive.
As to `C=C(C)C(=O)OCCOCCOCCOC(=O)C(=C)C`, the Potency result in [1], in [2], in test [4] and in [5] was “inactive” each time. Besides, the call in [3] and in test [7] was inactive.
With `O=C(O)CCCCCCCCCCC(=O)O`, the Potency result in test [1], in test [2], in test [4], in test [5] and in [8] was “inactive” throughout. In addition, the call in [3] and in test [7] was inactive.
Take `NNc1nncc2ccccc12`: the activity change, negative = cytotoxicity in [1] is 2.63% [at 15.8 µM]; in test [2] it was 1.02% [at 15.8 µM]. Also, the result in test [3], in test [7] and in test [9] was inactive. For the same molecule, the Potency result in [4], in test [5] and in [6] was “inactive” in each case.
As for `O=C(O)c1cc(O)c(O)c(O)c1`, the Potency entry in test [1], in test [2], in [4], in [6] and in test [8] was “inactive” throughout. Also, the result in test [3], in test [7] and in test [9] was inactive.
In the case of `COc1ccc(Nc2ccccc2)c(C)c1`, the Potency result in [1], in test [2], in [4], in [5], in test [6] and in test [8] was “inactive” each time. The molecule was classed as inactive in test [3] and in test [7].
For the molecule `O=S1(=O)CC=CC1`, the Potency result in test [1], in test [2], in [4], in test [5], in [6] and in test [8] was “inactive” throughout. The molecule was classed as inactive in test [3] and in test [7].
For `O=C(O)CCCC[C@@H]1SC[C@@H]2NC(=O)N[C@@H]21`, the Potency entry in test [1], in test [2], in test [4], in test [5] and in test [8] was “inactive” each time. For the same molecule, the result in [3], in test [7] and in [9] was inactive.
With `CCCCCCCCCCCCS`, the Potency entry in test [1], in test [2], in test [4], in [6] and in test [8] was “inactive” throughout. For the same molecule, the molecule was called inactive in [3] and in test [7].
Consider `Nc1cc([N+](=O)[O-])ccc1O`, for which the Potency result in [1], in [2], in test [4] and in test [10] was “inactive” throughout. For the same molecule, in test [3], the outcome was inactive. The Potency in test [6] was 48.6 µM (active).
With `CCc1cccc(C)c1N`, the Potency entry in [1], in test [2], in test [4], in test [5], in test [6] and in test [10] was “inactive” each time. Further, the Potency result in test [8] is “inactive”. Also, the molecule was called inactive in [3] and in test [7].
`CCCCCC1=CCCC1=O`: the Potency entry in test [1], in test [2], in [4], in test [6] and in test [8] was “inactive” throughout. The molecule was classed as inactive in [3] and in test [7].
Consider `O=C(Oc1ccccc1)c1ccccc1`, for which the Potency result in test [1], in test [2], in test [4], in test [5] and in test [6] was “inactive” throughout. Besides, the call in test [3] and in test [7] was inactive.
For the molecule `CCCCN(CCCC)CCCC`, the Potency entry in test [1], in test [2], in test [4], in test [5], in test [6] and in test [8] was “inactive” in each case. Moreover, the molecule was called inactive in [3] and in test [7].
Consider `CN(C)CCOCCN(C)C`, for which the Potency entry in test [1], in test [2], in test [4] and in test [6] was “inactive” throughout. The call in [3] and in [7] was inactive.
`O=C(O)c1ccccc1C(c1ccc(O)cc1)c1ccc(O)cc1`: the Potency entry in test [1], in test [2], in [4], in test [5], in test [6] and in test [10] was “inactive” in each case. Moreover, in [8], the Potency entry is “inactive”. Further, the molecule was called inactive in test [3] and in test [7].
